Experimental data taken from publication PMC5540273 (PLoS ONE, 2017).

Tests used:
Details in all cases: concentration: 1 μM, replicates: in singlicate; n = 1
TTK = system: TTK
TXK = system: TXK
[1] = system: TYK2(JH1domain-catalytic)
[2] = system: TYK2(JH2domain-pseudokinase)
TYRO3 = system: TYRO3
ULK1 = system: ULK1
ULK2 = system: ULK2
ULK3 = system: ULK3
VEGFR2 = system: T1, VEGFR2
T1 construct: gene KDR

VPS34 = system: T2, VPS34
T2 construct: gene PIK3C3
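Note: KINOMEscan kinase panel screen.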

Compound | %Inh (TTK) [%] | %Inh (TXK) [%] | %Inh [1] [%] | %Inh [2] [%] | %Inh (TYRO3) [%] | %Inh (ULK1) [%] | %Inh (ULK2) [%] | %Inh (ULK3) [%] | %Inh (VEGFR2) [%] | %Inh (VPS34) [%]
Cc1ccc(NC(=O)Nc2cc(C(C)(C)C)nn2-c2ccccc2)cc1 [GSK1014915] | 4 | 0 | 25 | 4 | 7 | 17 | 0 | 13 | 6 | 0
Cl.c1ccc(-c2n[nH]cc2-c2ccnc(-c3ccc(CN4CCOCC4)cc3)c2)nc1 [GW776245] | 31 | 7 | 0 | 0 | 0 | 0 | 0 | 20 | 0 | 0
Cc1c(O)cccc1Nc1ccnc2ccc(C(F)(F)F)cc12.Cl [GW466413] | 0 | 25 | 9 | 14 | 3 | 2 | 0 | 0 | 0 | 0
Cc1csc(-c2nc(Nc3ccncc3)c3ccccc3n2)n1 [GW869640] | 35 | 0 | 100 | 83 | 0 | 33 | 23 | 50 | 36 | 33
Cc1cc(NCC(c2ccccc2)c2ccccc2)nc(NCc2ccc(C(F)(F)F)cc2)n1 [GW497681] | 0 | 0 | 9 | 23 | 0 | 0 | 0 | 0 | 0 | 0
NC(=O)c1nnc2ccccc2c1N | 12 | 4 | 44 | 38 | 2 | 24 | 0 | 29 | 16 | 20
Nc1nc(-c2nccs2)c(-c2ccnc3ccccc23)s1 [GW693542] | 14 | 5 | 0 | 9 | 18 | 8 | 0 | 0 | 0 | 0
CC(C)(C)c1ccc(C(=O)Nc2cn3cc(-c4cccnc4)ccc3n2)cc1 | 9 | 18 | 0 | 19 | 11 | 0 | 14 | 33 | 0 | 12
Cn1cncc1-c1ccc2ncnc(Nc3ccc(OCc4ccccc4)cc3)c2c1 [GW320571] | 19 | 34 | 29 | 0 | 3 | 25 | 0 | 14 | 0 | 23
